Measurements: PubChem BioAssay (NCI)
This is part of a sample that, as a whole, favours compounds with a hit. Of some 79,000 tested, about 15% had one in any assay. Values without a mark were called inactive. Active and inactive are the calls of the source. No stated cut-off is given here; in the data, active means growth inhibition above about 70%; inactive means the rest.

Tests used:
[1] = NCI Yeast Anticancer Drug Screen. Data for the rad50 strain (AID 155);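 further: 0% = growth of vehicle-only cultures of the same strain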; conditions: S. cerevisiae rad50 strain growth inhibition; at 50.0 µM; active compounds read high
Method in brief: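 Relative growth inhibition (compound vs vehicle) was measured in yeast with a defined repair-gene alteration.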

[2] = NCI Yeast Anticancer Drug Screen. Data for the mec2-1 strain (AID 157); conditions: S. cerevisiae mec2-1 strain, at 50.0 µM, active compounds read high
Method in brief: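 Growth inhibition is read against vehicle-treated controls after compound exposure of the mec2-1 yeast strain, which is defective in DNA damage repair or cell cycle control.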

[3] = NCI Yeast Anticancer Drug Screen. Data for the sgs1 mgt1 strain (AID 161);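 further: 0% = growth of cultures given vehicle only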; conditions: S. cerevisiae sgs1 mgt1 strain, at 50.0 µM, active compounds read high
Method in brief: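 Growth of a repair-deficient yeast mutant was monitored after compound treatment and expressed as inhibition relative to vehicle-treated cultures.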

[4] = NCI Yeast Anticancer Drug Screen. Data for the cln2 rad14 strain (AID 165);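 further: 0% = growth equal to vehicle treated cultures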; conditions: S. cerevisiae cln2 rad14 strain, at 50.0 µM, active compounds read high
Method in brief: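 Growth inhibition, relative to vehicle-treated controls, is the read-out. The test organism is a yeast strain with defined genetic alterations, cln2 rad14.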

[5] = NCI Yeast Anticancer Drug Screen. Data for the bub3 strain (AID 167); conditions: S. cerevisiae bub3 mutant strain, at 50.0 µM, active compounds read high
Method in brief: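 Screening used yeast with an engineered genetic alteration affecting cell cycle control. Compound-exposed cultures were compared with vehicle cultures, and reduced growth was taken as inhibition.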

[6] = NCI Yeast Anticancer Drug Screen. Data for the mlh1 rad18 strain (AID 175); conditions: S. cerevisiae mlh1 rad18 strain growth inhibition; at 50.0 µM; active compounds read high
Method in brief: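 Cells of a genetically altered yeast strain, deficient in DNA damage repair, were treated with compound. Their growth was then compared with that of vehicle-treated cultures to give inhibition.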

Row | Compound | growth inhibition [1] | growth inhibition [2] | growth inhibition [3] | growth inhibition [4] | growth inhibition [5] | growth inhibition [6]
1 | O=C(OCc1c(-c2ccccc2)nn(-c2ccccc2)c1COC(=O)Oc1ccccc1)Oc1ccccc1 | -2.8% | -14.6% | -11.8% | 17.8% | -11.2% | 10.2%
2 | CCOC(=O)C1(C)CCCC1=O (stereo not given) | 13.8% | -8.6% | 3.95% | 6.95% | 2.6% | -0.4%
3 | COc1cc(NCCN2CCOCC2)c([N+](=O)[O-])cc1OC | 22.3% | 12.1% | 8.25% | 2.6% | -0.65% | 8.15%
4 | O=C(NCCCl)NC(C1CC1)C1CC1 | 13.1% | -2.9% | 6.45% | -58.1% | 13.4% | -3.95%
5 | O=C1NC2(CCCCC2)C(=O)N1CCN1C(=O)NC2(CCCCC2)C1=O | 6.7% | 4.2% | -1.8% | 8.85% | -14.3% | -10.5%
6 | COC(=O)CNC(=O)C1CSC(C)(C)N1 (stereo not given) | -5.9% | -6.65% | -15.7% | -12.2% | -1.05% | -9.15%
7 | O=C(NCCCCCCNC(=O)Nc1cccc(C(F)(F)F)c1)Nc1cccc(C(F)(F)F)c1 | -9.65% | -13.7% | -4.05% | -19.1% | 2.4% | 8.8%
8 | COc1ccc(C2=CSC3=NC(C)(C)CC(C)=NN23)cc1 | -16.8% | -8.2% | 7.35% | 29.2% | 9.25% | -1.75%
9 | COC(=O)c1cc(NC(=O)Nc2ccc(F)c([N+](=O)[O-])c2)cc(C(=O)OC)c1 | 8.9% | 4.85% | -4.6% | 7.3% | -1.3% | 26.8%
10 | CCCCCc1ccc2oc(=O)c3ccc(C)cc3c2c1O | -9.7% | 8.7% | 16.2% | -16.8% | -25.3% | -5.6%
11 | O=C(CNCc1ccccc1)NC(Cc1ccccc1)c1ccccc1 (stereo not given) | 8.15% | -14.3% | 0.35% | 16.9% | 13.4% | 20.9%
12 | COc1ccc(C2OCC3(O)C(c4ccc(OC)c(OC)c4)OCC23)cc1OC (stereo not given) | -0.85% | -3.15% | -1.35% | 19.4% | -9.8% | 6.85%
13 | C(/C=C/c1ccccc1)=C1SCCCS1 | 0.55% | -7.6% | -4.7% | -18.9% | -2.15% | -4.6%
14 | O=S1(=O)c2ccccc2NC(c2ccc3ccccc3c2)CC1c1ccccc1F (stereo not given) | -25.3% | -28.1% | -47% | 4.95% | -18.4% | -14.2%
15 | ClCC1=NC2C(Cl)C(Cl)C(Cl)C(Cl)C2N1 (stereo not given) | 87.8% (active) | 77% (active) | 94.7% (active) | 87.5% (active) | 75.9% (active) | 94% (active)
16 | CC1(C)C2(SCCS2)C(C)(C)C12SCCS2 | 22.9% | 3.05% | 17.9% | 3.75% | 11.4% | 5.4%
17 | CSC1(C)C(=O)Nc2cc(C(F)(F)F)ccc21 (stereo not given) | 17.6% | 1.5% | 1.65% | 17.4% | 2% | 3.4%
18 | COc1ccccc1NC(=O)C1=C(C)NC(C)=C(C(=O)Nc2ccccc2OC)C1c1ccc(C(C)C)cc1 | 18.2% | 3.35% | 11.8% | 29.6% | -11.8% | 33.8%
19 | CC(=O)OC1(C(=O)O)CCCCC1 | 5.8% | 14% | -0.05% | -19.9% | 5.25% | 9.65%
20 | N#Cc1ccccc1C(Cl)(Cl)c1cnccn1 | 9.9% | -6.85% | -10.7% | 29.9% | -0.4% | 20.1%
